The nature of assay [1]: APR_HepG2_P-H2AX_72hr: Apredica 72-hour HepG2 Assay for H2AX Phosphorylation (AID 2282916).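 Note: phospho-histone H2A.x immunostain intensity per cell marking DNA damage.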 The settings on record: imaging, actives raise or lower the signal. The gist of the method:
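Human hepatoma HepG2 cells are dosed across ten concentrations (0.39 to 200 uM, 0.5% v/v DMSO) and incubated 72 hr. Phospho-histone H2A.x is then detected by antibody staining alongside c-Jun and Hoechst, and quantified by automated fluorescence imaging.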

Assay [2] in a line: APR_HepG2_MitoMembPot_72hr: Apredica 72-hour HepG2 Assay for Mitochondrial Membrane Potential (AID 2282917). The settings on record: imaging, actives raise or lower the signal. The essentials:
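Membrane potential read by MitoTracker Red CMXRos (250 nM, 30 min, pre-fixation) fluorescence imaging of HepG2 after 72 hr exposure. Ten concentrations, 0.39–200 uM, duplicate wells, 0.5% DMSO; fitted in both directions against DMSO baseline.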

Assay [3] is described as follows: APR_HepG2_MitoticArrest_72hr: Apredica 72-hour HepG2 Assay for Mitotic Arrest (AID 2282918). The following applies: high-content imaging, actives raise or lower the signal. The gist of the method:
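HepG2 cells treated 72 h at 0.39–200 uM, 0.5% DMSO final; formaldehyde-fixed, stained with Hoechst 33342 and phospho-histone H3 antibody, imaged by high-content fluorescence; bidirectional fit versus DMSO.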

Assay [4] can be described thus: APR_HepG2_MicrotubuleCSK_72hr: Apredica 72-hour HepG2 Assay for Microtubule CSK Stabilty (AID 2282919). The following applies: HepG2 microtubule cytoskeleton, high-content imaging, actives raise or lower the signal. The gist of the method:
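High-content imaging of alpha-tubulin staining in fixed HepG2 cells after 72 hr treatment with ten concentrations from 0.39 to 200 uM (0.5% DMSO). Fitting was bidirectional against DMSO; taxol served as positive control.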

A short description of assay [5]: APR_HepG2_P-H2AX_24hr: Apredica 24-hour HepG2 Assay for H2AX Phosphorylation (AID 2282920). The settings on record: high-content imaging, actives raise or lower the signal. The gist of the method: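 HepG2 cells dosed 24 h at 0.39–200 uM (10 points, duplicate, 0.5% DMSO final). Formaldehyde-fixed and permeabilized, then immunostained for phospho-H2A.x with Hoechst. Fluorescence quantified by high-content imaging, fitted bidirectionally versus DMSO.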

The nature of assay [6]: APR_HepG2_StressKinase_72hr: Apredica 72-hour HepG2 Assay for Stress Kinase (AID 2282921). The following applies: HepG2 stress kinase (phospho-c-Jun) imaging, actives raise or lower the signal. The essentials: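 After a 72 h compound treatment spanning 0.39 to 200 uM, formaldehyde-fixed cells are labelled for phosphorylated c-Jun and nuclei, imaged by automated fluorescence microscopy, and activity is fitted in both directions relative to DMSO controls.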

The nature of assay [7]: APR_HepG2_StressKinase_24hr: Apredica 24-hour HepG2 Assay for Stress Kinase (AID 2282922). The following applies: HepG2 stress kinase (phospho-c-Jun) imaging, actives raise or lower the signal. The gist of the method:
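High-content imaging of phospho-c-Jun immunofluorescence in fixed, permeabilized HepG2 cells after 24 h dosing. Ten concentrations, 0.39 to 200 uM, run in duplicate at 0.5% v/v DMSO; gain or loss of signal versus DMSO.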

Assay [8] in a line: APR_HepG2_p53Act_72hr: Apredica 72-hour HepG2 Assay for p53 Activation (AID 2282923).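 Note: average cellular p53 protein immunofluorescence intensity in HepG2 cells.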 The settings on record: high-content imaging, actives raise or lower the signal. The essentials:
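Imaging-based endpoint: after 72 hr compound exposure (up to 200 uM, 0.5% DMSO), fixed and permeabilized monolayers were labelled with anti-p53 antibody and imaged; signal change in either direction was fitted relative to DMSO controls.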

Assay [9] is described as follows: APR_HepG2_MitoMass_72hr: Apredica 72-hour HepG2 Assay for Mitochondrial Mass (AID 2282924).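 Note: MitoTracker Red CMXRos stain intensity per cell imaged as mitochondrial mass.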 The settings on record: high-content imaging, actives raise or lower the signal. The essentials:
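Readout is imaged MitoTracker Red (250 nM, 30 min, pre-fixation) signal, fitted bidirectionally against DMSO baseline. Human HepG2 liver cells received compound 0.39–200 uM in duplicate for 72 hr, final DMSO 0.5%.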

Assay [10] is described as follows: APR_HepG2_NuclearSize_72hr: Apredica 72-hour HepG2 Assay for Nuclear Size (AID 2282925). The following applies: high-content imaging, actives raise or lower the signal. The gist of the method:
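Nuclear size was read by high-content imaging of Hoechst 33342 stain after formaldehyde fixation. Compounds ran 72 h on HepG2 at 0.39 to 200 uM, with final DMSO 0.5% v/v. Curves fitted both directions relative to DMSO control.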

Assay [11] can be described thus: ATG_CRE_CIS: Attagene CIS-FACTORIAL HepG2 Assay for human cAMP Responsive Element (CRE) binding protein 3 (AID 2282926). The settings on record: HepG2 CRE cis-reporter, Attagene multiplexed mRNA; actives raise or lower the signal. The gist of the method:
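Induced reporter mRNA from a CRE cis element, measured in HepG2 among many multiplexed units at 24 h. Detection used RT-PCR plus capillary electrophoresis of fluorescent fragments; DMSO served as negative control.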

For assay [12], the target named is CCAAT/enhancer-binding protein beta (Homo sapiens) (UniProt P17676). As to the kind of experiment: ATG_C_EBP_CIS: Attagene CIS-FACTORIAL HepG2 Assay for human CCAAT/Enhancer Binding Protein (C/EBP) beta (AID 2282927). The following applies: HepG2 Attagene cis-factorial transcription factor reporter; actives raise or lower the signal. The essentials:
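Endogenous transcription factor activity in human liver HepG2 cells is inferred from induction of a CEBPB-linked reporter mRNA. Exposure lasts 24 h; activity is fitted in both directions relative to DMSO.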

The nature of assay [13]: ATG_CMV_CIS: Attagene CIS-FACTORIAL HepG2 Assay for human CMV (Internal Marker) (AID 2282928).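 Note: endpoint acts as a background internal control marker rather than a target.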 The settings on record: HepG2 CMV promoter reporter, transcription factor profiling; actives raise or lower the signal. The essentials: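 Bidirectional fits against DMSO are applied to reporter mRNA, read by RT-PCR with capillary electrophoresis, from HepG2 cells exposed 24 h. The endpoint serves as an internal CMV background marker within the cis-factorial reporter panel.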

Assay [14] is described as follows: ATG_DR4_LXR_CIS: Attagene CIS-FACTORIAL HepG2 Assay for human Liver X Receptor (LXR), DR4 submotif (AID 2282929). The settings on record: HepG2 Attagene DR4 cis-reporter, mRNA transcription; actives raise or lower the signal. The gist of the method: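 Transiently transfected HepG2 liver cells; cis-regulated reporters; 24 h dosing. RT-PCR plus CE read-out of reporter mRNA. DMSO baseline, bidirectional curve fitting.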

Assay [15] concerns the target Aryl hydrocarbon receptor (Homo sapiens) (UniProt P35869). As to the kind of experiment: ATG_Ahr_CIS: Attagene CIS-FACTORIAL HepG2 Assay for human Aryl Hydrocarbon Receptor (Ahr) (AID 2282930). The following applies: HepG2 AhR cis-factorial reporter transcription; actives raise or lower the signal. The essentials: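 Transient MRTU transfection of HepG2 → 24 h compound exposure → total RNA, oligo(dT) RT → PCR, 6-FAM extension, HpaI cut → CE fluorescence. DMSO = baseline; bidirectional curve fit.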

Assay [16] can be described thus: ATG_AP_2_CIS: Attagene CIS-FACTORIAL HepG2 Assay for human Activator Protein 2 (AP-2) (AID 2282932). The following applies: HepG2 AP-2 cis-reporter, Attagene transcription factor profiling; actives raise or lower the signal. The gist of the method: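 Endogenous transcription factor activity is reported through transfected multiplex reporter constructs in HepG2, after 24 h of compound exposure. Transcripts were quantified by RT-PCR and capillary electrophoresis of fluorescent fragments. Bidirectional fit against DMSO.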

A short description of assay [17]: ATG_BRE_CIS: Attagene CIS-FACTORIAL HepG2 Assay for human Bone Morphogenetic Protein (BMP) Response Element (BRE) (AID 2282933). The following applies: HepG2 BMP response element reporter, Attagene transcription factor profiling; actives raise or lower the signal. The gist of the method:
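HepG2 cells transiently transfected with CIS reporter units (endogenous TF activity, BMP response element), dosed 24 h. Reporter mRNA quantified by RT-PCR, fluorescent labelling and capillary electrophoresis; bidirectional fit vs DMSO baseline.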

The target of assay [18] is Retinoic acid receptor alpha (Homo sapiens) (UniProt P10276). As to the kind of experiment: ATG_DR5_RAR_CIS: Attagene CIS-FACTORIAL HepG2 Assay for human Retinoic Acid Receptor Alpha (RARE), DR5 submotif (AID 2282934).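 For AC50: reporter responds to endogenous RAR alpha beta and gamma in HepG2 not RARA alone.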 The following applies: HepG2 Attagene cis-factorial RARE DR5 reporter, mRNA; actives raise or lower the signal. The essentials:
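Transient MRTU transfection of HepG2; 24 h compound treatment; TriZol RNA, oligo(dT) RT, PCR, FAM labelling, capillary electrophoresis. Bidirectional fit vs DMSO. Endogenous TF activity at DR5 RARE.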

The target of assay [19] is Transcription factor E2F1 (Homo sapiens) (UniProt Q01094). As to the kind of experiment: ATG_E2F_CIS: Attagene CIS-FACTORIAL HepG2 Assay for human E2F Transcription Factor 1 (AID 2282935). The settings on record: HepG2 Attagene cis-reporter, E2F reporter RNA transcripts; actives raise or lower the signal. The essentials: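 Gain or loss of reporter transcript, fitted against DMSO, reflects E2F1-driven transcription. Transiently transfected HepG2 dosed 24 h before RNA isolation. Quantified by fluorescent RT-PCR products separated by capillary electrophoresis.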
Transcription factor E2F1 (Homo sapiens), sequence (Q01094 whole entry, looked up): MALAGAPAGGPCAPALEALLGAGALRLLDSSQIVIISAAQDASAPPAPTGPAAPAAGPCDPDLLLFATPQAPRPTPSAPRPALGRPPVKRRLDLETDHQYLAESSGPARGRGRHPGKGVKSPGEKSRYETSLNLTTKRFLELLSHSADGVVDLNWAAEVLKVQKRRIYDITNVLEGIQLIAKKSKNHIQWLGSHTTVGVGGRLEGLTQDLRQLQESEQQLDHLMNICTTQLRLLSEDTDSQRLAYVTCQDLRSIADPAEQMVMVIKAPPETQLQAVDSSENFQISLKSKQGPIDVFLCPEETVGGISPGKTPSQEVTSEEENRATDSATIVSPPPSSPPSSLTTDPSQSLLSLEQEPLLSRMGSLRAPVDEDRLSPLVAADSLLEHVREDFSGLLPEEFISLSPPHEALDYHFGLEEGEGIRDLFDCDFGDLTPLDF

Assay [20] is described as follows: ATG_AP_1_CIS: Attagene CIS-FACTORIAL HepG2 Assay for human Activator Protein 1 (AP-1) (AID 2282931). The settings on record: HepG2 Attagene cis-factorial AP-1 reporter mRNA; actives raise or lower the signal. The essentials:
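We transfected HepG2 cells transiently with a set of cis-regulated reporter transcription units, dosed them for 24 h, and quantified reporter mRNA via RT-PCR and capillary electrophoresis, scoring gain or loss of signal relative to DMSO.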

Activity calls are given as the source filed them. Rule for the calls: active = hit-call score of the fitted dose curve at least 0.9, where 1 is the maximum; inactive = score below 0.9.

Retinoic acid receptor alpha (Homo sapiens), sequence (P10276 whole entry, looked up): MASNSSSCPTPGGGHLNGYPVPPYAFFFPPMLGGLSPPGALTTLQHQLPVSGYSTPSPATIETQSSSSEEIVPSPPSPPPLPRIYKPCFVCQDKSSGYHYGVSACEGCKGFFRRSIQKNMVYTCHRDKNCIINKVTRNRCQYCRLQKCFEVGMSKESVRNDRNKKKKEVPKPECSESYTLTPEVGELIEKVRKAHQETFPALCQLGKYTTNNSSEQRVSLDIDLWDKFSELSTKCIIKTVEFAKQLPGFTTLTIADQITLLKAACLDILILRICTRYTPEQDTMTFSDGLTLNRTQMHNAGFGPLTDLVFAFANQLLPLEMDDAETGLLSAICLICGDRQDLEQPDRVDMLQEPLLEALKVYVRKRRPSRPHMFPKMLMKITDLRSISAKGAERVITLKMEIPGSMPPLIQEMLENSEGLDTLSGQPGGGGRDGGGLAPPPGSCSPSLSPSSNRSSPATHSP
Aryl hydrocarbon receptor (Homo sapiens), sequence (P35869 whole entry, looked up): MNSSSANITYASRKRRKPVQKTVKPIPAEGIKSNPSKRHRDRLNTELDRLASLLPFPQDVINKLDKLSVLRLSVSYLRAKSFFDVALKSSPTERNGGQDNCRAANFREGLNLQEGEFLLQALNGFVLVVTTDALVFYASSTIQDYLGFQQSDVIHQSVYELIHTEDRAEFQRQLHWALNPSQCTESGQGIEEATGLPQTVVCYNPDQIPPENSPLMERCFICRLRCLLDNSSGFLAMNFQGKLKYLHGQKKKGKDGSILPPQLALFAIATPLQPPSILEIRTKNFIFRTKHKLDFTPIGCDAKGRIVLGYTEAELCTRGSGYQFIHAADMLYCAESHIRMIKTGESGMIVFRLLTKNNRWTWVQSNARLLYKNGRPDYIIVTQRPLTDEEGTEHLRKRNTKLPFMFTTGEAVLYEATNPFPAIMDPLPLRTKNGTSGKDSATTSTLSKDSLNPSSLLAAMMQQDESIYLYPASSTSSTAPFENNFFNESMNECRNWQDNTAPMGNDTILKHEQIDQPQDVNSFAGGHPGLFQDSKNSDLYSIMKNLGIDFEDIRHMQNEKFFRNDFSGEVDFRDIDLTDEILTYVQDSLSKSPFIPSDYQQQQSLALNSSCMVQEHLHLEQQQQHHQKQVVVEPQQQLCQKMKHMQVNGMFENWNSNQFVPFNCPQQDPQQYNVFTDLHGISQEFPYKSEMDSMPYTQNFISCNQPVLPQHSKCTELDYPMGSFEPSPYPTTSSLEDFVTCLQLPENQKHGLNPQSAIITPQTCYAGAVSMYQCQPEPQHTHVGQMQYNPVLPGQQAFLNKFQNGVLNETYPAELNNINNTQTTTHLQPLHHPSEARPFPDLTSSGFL
CCAAT/enhancer-binding protein beta (Homo sapiens), sequence (P17676 whole entry, looked up): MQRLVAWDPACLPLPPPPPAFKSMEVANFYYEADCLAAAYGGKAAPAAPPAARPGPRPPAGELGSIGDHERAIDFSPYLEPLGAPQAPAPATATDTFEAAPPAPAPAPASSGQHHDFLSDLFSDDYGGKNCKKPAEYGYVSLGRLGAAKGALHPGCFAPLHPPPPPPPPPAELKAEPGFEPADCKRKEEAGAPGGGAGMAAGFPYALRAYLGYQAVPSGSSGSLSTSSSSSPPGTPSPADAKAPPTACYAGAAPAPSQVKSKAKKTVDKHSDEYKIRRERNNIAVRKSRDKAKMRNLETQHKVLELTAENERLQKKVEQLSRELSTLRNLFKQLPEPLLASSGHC

In the case of `Nc1nc(N)nc(NC2CC2)n1`, the molecule was classed as inactive in assay [1], in [2], in [3], in assay [4], in [5] and in assay [6]. For the same molecule, the molecule was called inactive in [7], in [8], in assay [9], in assay [10], in [11] and in [12]. Besides, the outcome in assay [13], in assay [14], in assay [15], in assay [16], in assay [17] and in assay [18] was inactive. Also, the molecule was called inactive in assay [19].
As for `CC(C)[C@H](C(=O)O[C@H](C#N)c1cccc(Oc2ccccc2)c1)c1ccc(Cl)cc1`, the result in [1], in assay [2], in assay [3], in assay [4], in [5] and in [6] was inactive. Moreover, the call in assay [7], in assay [8], in assay [9], in assay [10], in assay [11] and in assay [12] was inactive. The outcome in assay [13], in [15], in [16], in assay [17] and in assay [19] was inactive. The AC50 in assay [14] is 13.9 µM (active).
Take `CCOP(=O)(OCC)Oc1cc(C)nc(C(C)C)n1`: the result in [1], in assay [2], in [3], in [4], in [5] and in assay [6] was inactive. For the same molecule, the call in assay [7], in assay [8], in [9], in [10], in assay [11] and in [12] was inactive. The molecule was classed as inactive in [13], in assay [14], in [15], in [20], in assay [16] and in assay [17]. The outcome in [19] was inactive.
On to `CCOC(=O)COc1cc(-c2nn(C)c(OC(F)F)c2Cl)c(F)cc1Cl`, for which the molecule was classed as inactive in assay [1], in assay [2], in assay [3], in [4], in [5] and in [6]. For the same molecule, the molecule was classed as inactive in assay [7], in [8], in assay [9], in assay [10], in [11] and in assay [12]. Also, the call in assay [13], in [15], in assay [20], in assay [16], in assay [17] and in assay [18] was inactive. Further, in assay [19], the molecule was classed as inactive.
As for `CCC(=O)Nc1ccc(Cl)c(Cl)c1`, the molecule was called inactive in assay [1], in assay [2], in assay [3], in assay [4], in assay [5] and in [6]. Also, the molecule was called inactive in [7], in assay [8], in assay [9], in [10], in [11] and in assay [12]. Besides, the molecule was called inactive in assay [14], in assay [15], in [16], in assay [17], in [18] and in [19]. For the same molecule, the AC50 in assay [13] was 22.9 µM (active).
For `Cc1cc(C2CC2)nc(Nc2ccccc2)n1`, the AC50 in assay [1] is 51.8 µM (active); in [3] it was 70.1 µM (active); in assay [4] it was 56.9 µM (active); in assay [11] it was 18 µM (active); in assay [13], 13.1 µM (active); in [20] it was 32.2 µM (active). For the same molecule, the AC50 in [17] is 33.5 µM (active); in assay [18] it was 12.3 µM (active). Also, the molecule was called inactive in [2], in [5], in assay [6], in assay [7], in [8] and in assay [9]. The outcome in assay [10], in assay [12], in assay [14], in [16] and in [19] was inactive.
For `CC(=NC#N)N(C)Cc1ccc(Cl)nc1`, the molecule was called inactive in assay [1], in assay [2], in [3], in [4], in [5] and in assay [6]. Moreover, the molecule was classed as inactive in [7], in assay [8], in [9], in [10], in assay [11] and in [12]. The call in assay [13], in assay [14], in assay [15], in assay [20], in assay [16] and in [17] was inactive. Moreover, the call in assay [18] and in [19] was inactive.

(Values after PubChem BioAssay (EPA / NIEHS).)
